Data taken from PubChem BioAssay (NCI).
About 83,000 compounds went through this panel and 20% of them were active in at least one assay; those are over-represented in the sample as a whole.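 The endpoint reported here, percent growth, reads 100 for growth as untreated, 0 for no net growth and -100 for all cells dead.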 The source made the active and inactive calls. The calls were made as follows: active = growth percent below 10; inactive = the rest.

Test system: SF-268 CNS
Assay: NCI-60 one-dose screen, 48 h (100 = growth as untreated, 0 = no growth, -100 = all killed)
Conditions: 10 µM unless noted

Compound | growth
Cc1ccc(-c2onc3c(=O)[nH]nc(-c4ccccc4)c23)cc1 | 48.6% (inactive)
O=C1CSC(=S)N1CCc1ccc(O)cc1 | 86.2% (inactive)
CNC(=O)c1cc(Oc2ccc(NC(=O)Nc3ccc(Cl)c(OC(F)(F)F)c3)c(F)c2)ccn1 | 45.2% (inactive)
N#C/C(=C\c1ccc(-c2ccc(Cl)c(Cl)c2)o1)c1nc(-c2ccco2)cs1 | 97.2% (inactive)
O=S(=O)(Nc1ccc(OC(F)F)cc1)c1ccc(-c2cnc(C3CC3)o2)cc1 | 75.4% (inactive)
O=C1Nc2cc(-c3ccc(O)cc3)ccc2/C1=C/c1ccc[nH]1 | 21.7% (inactive)
CON1C(=O)CC[C@]2(C)[C@H]3CC[C@@H]4C([C@@]5(C)CCC(=O)O5)CC[C@@]4(C)[C@]3(C)CC[C@H]2C1(C)C (stereo partly drawn) | 97.4% (inactive)
Cn1cc(C(=O)c2nc(-c3c[nH]c4ccc(Br)cc34)no2)c2cc(F)ccc21 | 99.2% (inactive)
COc1ccc(-n2nc(C)c3c(Nc4ccc(NC(=O)Nc5cccc(C(F)(F)F)c5)cc4)ncnc32)cc1 | 22.8% (inactive)
CC(C)C1=C[C@@]23CC[C@@H]4[C@](C)(CCC[C@@]4(C)C(=O)N4CCCNCC4)[C@H]2C[C@@H]1[C@H]1C(=O)CCC(=O)[C@H]13 | 97.8% (inactive)
C#CCOc1ccc2ncnc(N3CCC(NC(=O)CCl)CC3)c2c1 | 49.1% [8.25 µM] (inactive)
Cc1ccc(NC(=O)/C=C/c2ccccc2)c(C(N)=O)c1 | 43.3% (inactive)
COc1ccc(/C=C\c2cc(OC)c(OC)c(OC)c2)cc1OC(=O)c1cccc(Cn2cc(CCOC(=O)[C@H](N)Cc3cn(C)c4ccccc34)nn2)c1 | 23.1% (inactive)
